# Assay results as given in PubChem BioAssay (Tox21).
# Results filed as inconclusive are left out. Entries that show only a call come without a potency. Calls of active or inactive are those of the source. The call rests on the fitted dose curve; in most records, active means well fitted inhibition curve with a large enough effect in the signal ratio in the repeat runs (not every such curve was filed as active); inconclusive means weak or mixed curves, or effect the other way; inactive means flat fitted curve, though single readings scatter; the % refers to the signal ratio.
# Test: cAMP Responsive Elements (CRE) small molecule antagonists, cell-based qHTS assay (AID 1963591)
# Conditions: CRE-bla HEK293T, beta-lactamase FRET ratio; series mostly up to 92.4 µM
# Excerpt: U.S. Tox21 Program National Center for Advancing Translational Sciences [NCATS] Division of Preclinical Innovation [DPI] U.S. Environmental Protection Agency [EPA] National Institutes of Environmental Health Sciences [NIEHS] National Toxicology Program [NTP] U.S. Food and Drug Administration [FDA] Tox21 Assay Overview: CREB (cyclic-AMP Responsive Element Binding Protein) is a cellular transcription factor. It binds to certain DNA sequences called cAMP Responsive Elements (CRE) and regulates the transcription of the genes. […] This cell line can be used to find agonists/antagonists of the cyclic AMP signaling pathway. The activation of the report gene under culture conditions can be detected by fluorescence intensity. This cell line has been used to screen the Tox21 10K compound library to […].
# Tox21 Assay Protocol Summary: CRE-bla Hek 293T cells were suspended in assay medium (DMEM containing 10% dialyzed FBS, 0.1 mM NEAA, 1 mM sodium pyruvate and 25 mM HEPES) and dispensed at 2,000 cells/4 uL /well into 1536-well black wall/clear bottom plates using a Multidrop Combi (ThermoFisher Scientific, Waltham, MA) dispenser. After the assay plates were incubated at 37 C/5% CO2 for 18 hrs, 23 nL of compounds dissolved in DMSO, positive controls or DMSO only was transferred to the assay plate by a pintool workstation (Kalypsys, San Diego, CA), followed by addition of 1 […] uL of 1.25uM NKH477 (0.25 uM as final concentration) in assay medium using a Flying Reagent Dispenser (Aurora Discovery, San Diego, CA). The plates were incubated at 37 C and 5% CO2 for 3 hrs. Then 1 uL of LiveBLAzer B/G FRET substrate (Invitrogen, Carlsbad, CA) was added to each well using Bioraptr Flying Reagent Dispenser (FRD, Aurora Discovery, San Diego, CA). The plates were incubated at room temperature for 2 h.
row,SMILES,Potency
1,O=C(O)c1ccc2c(c1)C(=O)OC2=O,inactive
2,O=C1CCc2ccccc2O1,inactive
3,CCOc1ccc(NC(=O)CC(C)O)cc1 (stereo not given),inactive
4,CCc1cccc(CC)c1N,inactive
5,CCCCCCC(=O)O,inactive
6,C=C(C)C(=O)OCC(C)C,inactive
7,CC1Cc2ccccc2N1NC(=O)c1ccc(Cl)c(S(N)(=O)=O)c1 (stereo not given),inactive
8,CC/C(C)=N/O,inactive
9,Clc1ccc(Cl)c(Cl)c1Cl,inactive
10,CC(=O)Nc1ccc(CC(=O)O)cc1,inactive
11,CC(C)C(=O)Nc1ccc([N+](=O)[O-])c(C(F)(F)F)c1,inactive
12,C[C@H]1C[C@H]2[C@@H]3CCC4=CC(=O)C=C[C@]4(C)[C@@]3(F)[C@@H](O)C[C@]2(C)[C@@]1(O)C(=O)CO,inactive
13,O=C=NCCCCCCN=C=O,inactive
14,CC(C)OC(=O)COc1ccc(Cl)cc1Cl,inactive
15,CC[C@H](C)C(=O)O[C@H]1C[C@@H](C)C=C2C=C[C@H](C)[C@H](CC[C@@H]3C[C@@H](O)CC(=O)O3)[C@H]21,inactive
16,C#CCN(C)Cc1ccccc1,inactive
17,CCCCN(CCCC)CCCC,inactive
18,Cc1cccc(C(=O)O)c1,inactive
19,C=C(C)C(=O)OCCCCCC,inactive
20,C=CCCCCCCCCCC,inactive

row,SMILES,Potency
1,CC(C)(C)C1CCC(O)CC1 (stereo not given),inactive
2,CCn1c2ccccc2c2cc(N)ccc21,inactive
3,C[Si]1(C)O[Si](C)(C)O[Si](C)(C)O[Si](C)(C)O1,inactive
4,[O-]/[N+](=N\O)c1ccccc1,inactive
5,CC(=O)Nc1ccc2c(c1)Cc1cc(NC(C)=O)ccc1-2,inactive
6,CCCCCCCCCCCC(=O)OC,inactive
7,CCCCCCCCCCCCO,inactive
8,C/C=C/c1ccc(OC)cc1,inactive
9,COC(=O)C(C)Oc1ccc(Oc2ncc(C(F)(F)F)cc2Cl)cc1 (stereo not given),inactive
10,O=S(=O)(O)c1ccc2nc(-c3ccccc3)[nH]c2c1,inactive
11,CCCCCC1=CCCC1=O,inactive
12,O=C1C(N(CO)C(=O)NCO)N(CO)C(=O)N1CO (stereo not given),inactive
13,CCCCOC(=O)COc1ccc(Cl)cc1Cl,inactive
14,CC(C)(C)c1cccc(C(C)(C)C)c1O,inactive
15,CC(O)COc1ccccc1 (stereo not given),inactive
16,OC[C@H]1O[C@@H](Oc2ccc(O)cc2)[C@H](O)[C@@H](O)[C@@H]1O,inactive
17,CCCCCCOCCO,inactive
18,NC(N)=NC(=O)c1nc(Cl)c(N)nc1N,inactive
19,C=CN1CCCC1=O,inactive
20,CCCCC(=O)O,inactive
